Source: PubChem BioAssay (Tox21)
“And” between values parts separate entries of the source, which are not always exact repeats. Equal entries are not always repeated. Inconclusive results are not listed. Where a call stands in place of a potency, no number is given. Some compounds were tested as several samples or in several runs, with calls that do not always agree. The source made the active and inactive calls. Calls follow the shape of the dose curve; as a rule, active = well fitted cell-killing curve with a large enough effect in the repeat runs; inconclusive = weak or mixed curves, or effect the other way; inactive = no such curve, though single readings can be large or run the other way.

Experiment: qHTS assay for identifying genotoxic compounds that show differential cytotoxicity against isogenic chicken DT40 cell lines with known DNA damage response pathways - Rev3 mutant cell line (AID 743014); also: nearly all actives have a fitted effect of over 55% in size
Conditions: chicken DT40 Rev3-/- viability, CellTiter-Glo, 40 h; series mostly up to 68.4 µM
Excerpt: National Center for Advancing Translational Sciences [NCATS]
NIH Chemical Genomics Center [NCGC]
U.S. Environmental Protection Agency [EPA]
National Institutes of Environmental Health Sciences [NIEHS]
National Toxicology Program [NTP]
U.S. Food and Drug Administration [FDA]
DNA repair pathways play a critical role in cellular homeostasis by repairing DNA damage induced by endogenous processes and xenobiotics. Isogenic chicken DT40 cell lines deficient in different DNA repair pathways can be used to identify genotoxic compounds and aid in characterizing the nature of the DNA damage induced. Two DNA repair-deficient cell lines with disrupted genes, Rad54/Ku70 or Rev3, were used to screen the Tox21 10K compound library. Possible genotoxicity was based on the presence of a significant increase in cytotoxicity in one or more of the DNA repair-deficient cell lines compared to that observed in the parental DNA repair-proficient cell line. CellTiter Glo viability assay (Promega, Madison, WI) was used to measure cell viability in these cells after compound treatment. This assay includes the data from the Rev3 mutant cell line.
Tox21 Assay Protocol Summary:
300 DT40 mutant cells in 5 uL/well were dispensed into white, solid-bottom 1536-well plates using a Multidrop Combi (ThermoFisher Scientific, Waltham, MA) dispenser. After the assay plates were incubated at 37 C/5% CO2 for approximately 0.5 hour, 23 nL of compounds dissolved in DMSO, positive controls or DMSO only was transferred into the assay plate by a pintool work station (Kalypsys, San Diego, CA). The assay plates were incubated at 37 C/5% CO2 for 40 hours. After 5 uL per well of CellTiter-Glo reagent was added into each well of the assay plates, the plates were incubated for 30 min at room temperature and the luminescence intensity of the plates was measured using a ViewLux (PerkinElmer, Shelton, CT) plate reader.
Potency is read from the fitted curve at half-maximal effect.

SMILES | Potency
CCOC(=O)CC(SP(=O)(OC)OC)C(=O)OCC (stereo not given) | inactive
CCCCCCCCCCCCCCCCCC(=O)O | 60.7 µM (active) and inactive
Cl/C=C/Cl | inactive
FC(F)(F)c1ccc(Cl)cc1 | inactive
CNc1cnn(-c2cccc(C(F)(F)F)c2)c(=O)c1Cl | inactive and 61.1 µM (active)
Cc1ccccc1N | inactive
O=C/C=C/c1ccccc1 | inactive
O=[N+]([O-])c1cc([As](=O)(O)O)ccc1O | inactive
COS(=O)(=O)OC | inactive
[N-]=[N+]=CC(=O)OC[C@H](N)C(=O)O | inactive
CCOP(=S)(OCC)Oc1cc(C)nc(C(C)C)n1 | inactive
Nc1ncc([N+](=O)[O-])s1 | inactive
ClCCOCCCl | inactive
O=[N+]([O-])c1ccc(Cl)c(Cl)c1 | inactive
CN(C)C(=O)Nc1cccc(C(F)(F)F)c1 | inactive
O=S(=O)(O)OOS(=O)(=O)O | inactive
CCNc1nc(Cl)nc(NC(C)C)n1 | inactive
O=C(O)CCCc1ccc(N(CCCl)CCCl)cc1 | 1.88 µM (active) and 2.18 µM (active) and 43.3 nM (active)
CC(=O)/C=C/c1ccccc1 | inactive
COP(=S)(OC)SCN1C(=O)c2ccccc2C1=O | 61.6 µM (active)

SMILES | Potency
CNC(=O)O/N=C/C(C)(C)S(C)(=O)=O | inactive
Cc1cccc(N)c1 | inactive
Cc1cccc(C)c1N | inactive
Cc1cc(O)ccc1Cl | inactive
Nc1cc(Cl)cc(Cl)c1 | inactive
ClC(Cl)c1ccccc1 | inactive
CN(C)C(=O)C(c1ccccc1)c1ccccc1 | inactive
Cc1ccc(N=C=O)cc1N=C=O | inactive
N#CN=C(N)N | inactive
C=CC#N | inactive
CC(C)(C)C(=O)CCl | inactive
O=C(O)COc1ccccc1 | inactive
Nc1ccc([As](=O)(O)O)cc1 | inactive and 29.8 µM (active)
O=P1(NCCCl)OCCCN1CCCl (stereo not given) | inactive
COc1nc(NC(C)C)nc(NC(C)C)n1 | inactive
CCSC(=O)N1CCCCCC1 | inactive
CC(C)c1cccc(C(C)C)c1O | inactive
O=C(O)Cc1ccccc1 | inactive
C/C=C/c1ccc2c(c1)OCO2 | inactive
CNC(=O)Oc1cccc2ccccc12 | inactive
